Experimental data reported in paper PMC13494018.

Molecular target: CD276, Q5ZPR3
Sequence (Q5ZPR3 whole entry): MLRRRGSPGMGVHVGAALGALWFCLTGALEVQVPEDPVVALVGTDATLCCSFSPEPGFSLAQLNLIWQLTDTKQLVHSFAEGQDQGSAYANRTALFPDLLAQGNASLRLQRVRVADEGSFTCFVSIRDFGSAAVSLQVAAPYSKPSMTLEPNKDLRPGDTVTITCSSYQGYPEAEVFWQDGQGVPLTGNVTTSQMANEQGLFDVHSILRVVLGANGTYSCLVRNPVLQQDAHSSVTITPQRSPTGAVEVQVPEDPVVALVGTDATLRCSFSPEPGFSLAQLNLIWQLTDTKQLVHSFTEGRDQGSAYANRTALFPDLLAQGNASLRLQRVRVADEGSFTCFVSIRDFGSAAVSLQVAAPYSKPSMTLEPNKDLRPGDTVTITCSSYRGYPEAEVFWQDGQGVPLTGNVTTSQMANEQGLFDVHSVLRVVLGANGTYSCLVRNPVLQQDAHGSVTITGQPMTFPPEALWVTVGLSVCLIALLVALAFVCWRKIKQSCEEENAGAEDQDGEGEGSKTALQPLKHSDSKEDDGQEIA

| Binder | binding in a display sort |
| --- | --- |
| d1r8_design_ppi_811_dldesign_0_cycle1_af2pred (protein) AEEEEAERAREEAKESLLAARDTAVGILTAAGLTDKAKEVEKYAEEALKEAEKLTPEEAAKLYGEAANRILTDTIAAASAAVA | not found (inactive) |
| d1r8_design_ppi_790_dldesign_0_cycle0_af2pred (protein) AAAAAQAATATAIRSRGTNRMLTRILALPASASEAELRAIVEEEAERARAEMLAAGVSPELAEAAVEHILRIGEQAIAAR | not found (inactive) |
| d1r8_design_ppi_467_dldesign_0_cycle1_af2pred (protein) AEAEAAVASLVEFVKAILDAAATQDPRLAPAAEEALALMEAGDFDEAARLFLAAGAAAGPAAAALARAAANAMRLAAEAAAAI | not found (inactive) |
| d1r8_design_ppi_443_dldesign_0_cycle1_af2pred (protein) SPAAALLARTAAAIAAQTVREVGPARAAELQALADAATAAAEAGDFTTAGELLEELLRLAAEARAEKAAAERAAAA | not found (inactive) |
| d1r8_design_ppi_742_dldesign_0_cycle1_af2pred (protein) AAAAAAKAAAAAAAQAALRSLRDLAARAKAAEAAGDPEAAAKYRAAAEQWADIAIASAKQAGTEATVAAEAAALLAA | not found (inactive) |
| d1r8_design_ppi_296_dldesign_0_cycle1_af2pred (protein) SAAAKAAAEAAKQRVDGLAQMAIASPALLPHMEAMAKRAAAAVAALDPALGAEVEKYAKEQMAKAKAAVAAAAAAA | not found (inactive) |
| d1r8_design_ppi_590_dldesign_0_cycle1_af2pred (protein) LEEVKKKLKELAELAKSAGKWNPETGKQVVKSLLRVAESEAKRLAGDPEAAEKVKKYGEELAKEAEKEIKEVAAA | not found (inactive) |
| d1r8_design_ppi_744_dldesign_0_cycle1_af2pred (protein) STAEKAVKLVEETAKKGIAEAKADPAKVPAAAKELAKKGKEAAKLIGSTGLAVGIGNLAKTAIAFPEQAPDYFASAAALAKEVAE | not found (inactive) |
| d1r8_design_ppi_443_dldesign_0_cycle0_af2pred (protein) SAAAALLARTAAAIVAQTRALVGDAKAAEAQALADAAVAAAKAGDYAKAGALLTELLKLAAEARREKAAAEAAAAA | not found (inactive) |
| d1r8_design_ppi_454_dldesign_0_cycle1_af2pred (protein) AAEAQARAEKAEKLMREAVELVKADPTPEAVKEAEKLIAEAAKLATGSAEKHAAANAARALRTRGPEAAEVQAKLFVEMIKT | not found (inactive) |
| d1r8_design_ppi_393_dldesign_0_cycle1_af2pred (protein) EREELAERLEKAARLLEEGAASDSPGLLAARAWAAANVAPPEWAARLREVSRAALANVEEGRKLAKELAEELRKEAERLRKEL | not found (inactive) |
| d1r8_design_ppi_716_dldesign_0_cycle1_af2pred (protein) AVEAALAEARAVLERAKEAAKRLKEVGTPEEQKLAEELVALGETALKQAEADGTLATARGALAAARLALQGLEGLLERALARRAAAA | not found (inactive) |
| d1r8_design_ppi_661_dldesign_0_cycle1_af2pred (protein) DVVAEARELAARAEEAAERARADPAASQEVVDLFRQAAGYARNALLLAEGTPESQAQAARLLERARRLFEEAERRFRADVAAAA | not found (inactive) |
| d1r8_design_ppi_723_dldesign_0_cycle1_af2pred (protein) EEAQKKIKELGEKAAELAKKNVEEGAEALKEAAKLAAKAQPASAEQILKHGEAVAERAKTLSPEEAATLVRNAGKVFAQL | not found (inactive) |
| d1r8_design_ppi_373_dldesign_0_cycle1_af2pred (protein) SEELIKNLLLAASKALAGVESAPEAIKAAEEAAKDPRLKEDAEKAKKLIKAAIKATPEEAAKLLKKAAKLLNDALRKYTS | not found (inactive) |
| d1r8_design_ppi_587_dldesign_0_cycle0_af2pred (protein) SEYRREAEELRERVERIEKRMREAKTAEEAREVLREAQRVAAEAARLAVQAAADGADQEVLDEINEVLSRALEVAREASRKARELE | not found (inactive) |
| d1r8_design_ppi_667_dldesign_0_cycle0_af2pred (protein) SAAAAAALAAARATAVAALTAGTGLAPEEAAALAAAMTDDQIFAIANLNAANPAAGQALAANLAAQVRRELA | not found (inactive) |
| d1r8_design_ppi_832_dldesign_0_cycle0_af2pred (protein) AAEAAALKAQIEAAIAQMREETRRAAERDVEEGGRVASAATQQITKLVSQLAKVDPAAGAEAMALLTEAMREVQAYLDAERAARA | not found (inactive) |
| d1r8_design_ppi_616_dldesign_0_cycle1_af2pred (protein) DAAREAALKEAKEEFEKAEKEAEEAIKAAKDDPEAQKKLKELRESAKAALENAEKTKADVTTYKGVKALARMLLQTAEGVKKAAEA | not found (inactive) |

| Binder | binding in a display sort |
| --- | --- |
| d1r8_design_ppi_824_dldesign_0_cycle1_af2pred (protein) AEAERRRAEVLALFDEAVAAGSPELARAAAERAAELNPERAEDIRQQGEIAAALMPFSPRAARALMRTVAA | not found (inactive) |
| d1r8_design_ppi_647_dldesign_0_cycle0_af2pred (protein) KEELVKQAESLEKFAKLAAEGASPEAKPLFEKAAEKFRKAAEAAKENPEEGEKLMAEGRKLLAEGMRLEIQLR | not found (inactive) |
| d1r8_design_ppi_616_dldesign_0_cycle0_af2pred (protein) DAERQAALEEAKKEAERAKKAAEEAIKAAAKDPEAQKKLEEARENLEAALKWAEETNGDVTTWKGVTALARMVLQAAEGIKKKAEA | not found (inactive) |
| d1r8_design_ppi_321_dldesign_0_cycle0_af2pred (protein) SAEENKKRLIAAAEAAFKNFSAEAERLEAEGKKEEAAKVYEQLAELLEQMRESAKATAGEEGAKEIEKLLEEAKKKLEEVK | not found (inactive) |
| d1r8_design_ppi_534_dldesign_0_cycle1_af2pred (protein) AAALAAEAAALAQEALANIAEADALAKKADPEIGKIYEEAARHFMRGVSLAQRGDLERAKKEIEEGKKLFEKAKELEKKKKEKE | not found (inactive) |
| d1r8_design_ppi_588_dldesign_0_cycle1_af2pred (protein) AAEDKALAAAMAAEAEKVIAEAAKQTPAEANKLAATFAEKAFALAKEHPGAAAALNAAAFKVLTGAMKAIQAQSA | not found (inactive) |
| d1r8_design_ppi_780_dldesign_0_cycle1_af2pred (protein) AAATLAALTAAFGRLVELGAEAIRANPALAPEVNKLLGTASKAAIAGIRDPSLAEAALKTIEAQLKKVEELLKKAK | not found (inactive) |
| d1r8_design_ppi_543_dldesign_0_cycle0_af2pred (protein) AAAQTAHAQAVLDTLIALALRKAAEDPAAARAALESAKLVAEGVKATGDAATGAAAQAKVDAAGAEVAAAAA | not found (inactive) |
| d1r8_design_ppi_566_dldesign_0_cycle1_af2pred (protein) MTPEEAREMGERIREAAKRSVEEAVKAIEEAKEKLSPELKPLADRAIELAKRSPEAGANLATTALHIEALS | not found (inactive) |
| d1r8_design_ppi_401_dldesign_0_cycle1_af2pred (protein) MEKVEKAKKGLEQATELAKAMVPEKAEEFEKIRKEGVEEAKKAAGDPEKAAEILAKARNEILRNGIKAAMAAAKAAA | binds (active) |
| d1r8_design_ppi_735_dldesign_0_cycle1_af2pred (protein) SEAAEKALKAVEAAIEVVETGTPEEALAATKAAAEVAKKAAEAAGNLGAQIKATADAAVKATAADKAAGLAKLRTLATLLRAYAEA | not found (inactive) |
| d1r8_design_ppi_356_dldesign_0_cycle1_af2pred (protein) VLEAVSAALSLAEEAAELDPRAGHALLTYANAVWNPATLEKGRKTAREKAKEFKKRAEEEDGERARKAAELLEKAIEEAEKLLKEA | not found (inactive) |
| d1r8_design_ppi_314_dldesign_0_cycle1_af2pred (protein) ALEEAKKAAEEAKAAAAEARAYFDAAGLTGAGNGFYNNTKKRAEELLKEAEEGSEEEAKKARKELERLKETAEKMLEVAKGVYAAAQA | not found (inactive) |
| d1r8_design_ppi_679_dldesign_0_cycle0_af2pred (protein) AEAQKLLEKAKKLAEEAKKIAKESGDEEAKRIAEGAKKMAELAKAALAAGDSAAAMQAYLAGVKTLYEAAKEEAKRKA | not found (inactive) |
| d1r8_design_ppi_811_dldesign_0_cycle0_af2pred (protein) AQEAADQAAFEAAKAGLEKATEAAVGMLEALGEEEAAKEVREFAEKAKKEAEKLTPKEGAELYGKAANEILRRTSQVAAQAVA | not found (inactive) |
| d1r8_design_ppi_791_dldesign_0_cycle0_af2pred (protein) SENEKKLEEVKKKLEEAKKAAEEDPKAGAALAIETIELAKKAAEEAKKNGDEKTAEEANKLAHEAMKLAAKALAKAAA | not found (inactive) |
| d1r8_design_ppi_373_dldesign_0_cycle0_af2pred (protein) DQETTGNLVLAAAKANAGVEEADKAIEAAEKAAKDPKLKEKAEEAKKLIEEAKKATPEEAKKLLKEAAKLVNEALRAYSA | not found (inactive) |
| d1r8_design_ppi_364_dldesign_0_cycle1_af2pred (protein) ALEEAAREARELADETLAAAKAGTINLEELAARFNEAGRLIREVEALGELAEEVGRYVSRKFNEALTALL | not found (inactive) |
| d1r8_design_ppi_364_dldesign_0_cycle0_af2pred (protein) DLERAAEEAERLAEETLARAAAGEITLEELAEAHRRIGELIERVAASGELAERVARRASRLMNQALTALA | not found (inactive) |
